Screening results deposited in PubChem BioAssay by Sanford-Burnham Center for Chemical Genomics.
CYP2C19 act – activators of human cytochrome P450 2C19 | P33261 | recombinant CYP2C19, luciferin-H EGE luminescence; hits give high values; 0 = fully inhibited enzyme, 1 = untreated enzyme | activation factor at 5 µM | 96,000 tested, under 10 active | AID 1025;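 active = activation factor of at least 2 at 5 µM in the primary screen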;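 note: 0 = wells with 2.5 mM tranylcypromine and 1 = vehicle-only wells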
CYP2C9 activ – activators of human CYP2C9; P11712; recombinant CYP2C9, luciferin-H conversion, luminescence; hits give high values; factor 1 = untreated enzyme, 0 = blocked; activation factor at 5 µM; hit rate 1.4% among 96,000;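 active = activation factor of 2 or more for CYP2C9 at a 5 µM dose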;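 note: 0 = sulfaphenazole-blocked wells and 1 = vehicle-only wells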
Target sequence (P11712 whole entry, looked up): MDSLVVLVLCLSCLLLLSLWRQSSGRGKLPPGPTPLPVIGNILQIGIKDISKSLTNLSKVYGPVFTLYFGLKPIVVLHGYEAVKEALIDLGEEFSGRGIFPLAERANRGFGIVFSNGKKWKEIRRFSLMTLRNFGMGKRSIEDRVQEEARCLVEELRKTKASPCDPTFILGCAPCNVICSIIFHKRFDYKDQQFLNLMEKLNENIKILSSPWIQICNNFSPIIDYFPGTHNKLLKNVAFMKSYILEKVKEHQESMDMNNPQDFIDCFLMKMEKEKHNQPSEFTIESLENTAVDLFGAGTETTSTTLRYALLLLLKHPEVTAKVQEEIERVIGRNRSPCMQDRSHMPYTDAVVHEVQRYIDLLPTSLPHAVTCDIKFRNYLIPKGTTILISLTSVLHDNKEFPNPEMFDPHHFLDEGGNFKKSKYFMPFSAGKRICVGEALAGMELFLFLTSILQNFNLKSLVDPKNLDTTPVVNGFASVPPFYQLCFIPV
CYP2C9 inh – human CYP2C9 inhibition; CYP2C9 Supersomes, luciferin-H conversion, luminescence; inhibition, % at 5 µM; hit rate 20% among 96,000;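 active = blocking of liver enzyme CYP2C9 beyond about 50% at 5 µM, limit read from the data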
CYP2C19 inhib – human CYP2C19 inhibition. CYP2C19 Supersomes, luciferin-H EGE luminescence, 30 min. inhibition, % at 5 µM. hit rate 21% among 96,000. AID 778;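 active = CYP2C19 inhibition above a set limit at 5 µM in the primary screen, cut at about 50% in these data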;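 note: plate controls were negative control wells for no effect and 2.5 mM tranylcypromine positive control for full effect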
Numbers without * were called inactive. Sampled rows, rich in hits. Any-hit rate of the full collection: about 31%.

SMILES	CYP2C19 act	CYP2C9 activ	CYP2C9 inh	CYP2C19 inhib
Cn1c(C(=O)O)c(CC(=O)Nc2ccc3c(c2)OCCO3)c2ccccc21	0.4	0.3	65*	59*
Nc1ncnc2nc(SCc3ccc(Cl)cc3Cl)[nH]c12	0.3	0.4	59*	67*
COC(=O)COc1ccc(S(=O)(=O)NCc2ccncc2)cc1	0	0.3	70*	99*
CCOC(=O)c1c(NC(=O)CN2CCOCC2)sc2c1CCCC2=O	0.8	0.5	51*	18
CCOc1nc(Nc2ccc(OC)c(Cl)c2)nc(OCC)n1	0.9	0.9	8	5
CC(C)(C)C(=O)Nc1ncc(C(F)(F)F)cc1Cl	0.8	1	0	17
Cc1cccc(OCCCC(=O)Nc2ccccc2C(F)(F)F)c1	0.7	1	4	34
Cc1ccc(C(C(=O)NC2CCCCC2)N(C(=O)Cc2c[nH]c3ccccc23)c2ccccc2)o1 (stereo unspecified)	0.6	0.3	66*	45
C=CCN(C(=O)COc1ccccc1)c1nnc(-c2ccncc2)s1	0.1	0.5	52*	87*
CC(Oc1ccc(-c2nccc(-c3ccccn3)n2)cc1)C(=O)NN (stereo unspecified)	0.8	0.7	27	22
CC(C)(C)c1ccc(Cn2nnc3c(=O)[nH]c(C4CCN(C(=O)Cc5cccs5)CC4)nc32)cc1	0.1	0	99*	91*
O=C(O)Cn1c(SC2CCCCC2)nc2ccccc21	0.9	0.9	13	7
CC(C)(C)c1ccc(S(=O)(=O)NCCc2ccncc2)cc1	0	0.1	92*	100*
CC(C(=O)Nc1ncc2c(n1)CC(C)(C)CC2=O)N1C(=O)c2ccccc2C1=O (stereo unspecified)	1	1	4	2
COCCn1c(SCC#N)nnc1-c1ccc2c(c1)OCO2	0.8	0.9	11	16
O=C1c2ccccc2C(=O)C1c1ccncc1	0.5	0.1	91*	49
COc1ccc(NC(=O)CN2C(=O)c3cccc4cccc2c34)cc1OC	1	1	1	-1
CS(=O)(=O)N(CC(=O)Nc1cccc(Cl)c1)c1ccccc1Cl	0	0.1	90*	97*
Clc1ccc(Cl)c(-c2nn3c(COc4ccccc4)nnc3s2)c1	0.7	0.5	50*	29
O=C(c1cccc(F)c1)N1CCN(c2cccc(Cl)c2)CC1	0.1	0.1	86*	94*
CC(=O)Nc1cnc2ccccc2n1	1.1	1.1	-13	-8
CCNC(=O)CC1C(=O)N(c2ccccc2)C(=O)N1Cc1ccc(OC)cc1 (stereo unspecified)	1	0.9	8	4
CCOC(=O)c1c(N)sc2c(OC)c(Br)ccc12	1	0.4	63*	2
Cc1ccc(/C=N/n2nnnc2N)o1	0.9	1	-1	6
COc1ccc(S(=O)(=O)N2CCCCCC2)cc1N(C)S(=O)(=O)c1ccc(Cl)cc1	1.1	1	1	-9
SMILES	CYP2C19 act	CYP2C9 activ	CYP2C9 inh	CYP2C19 inhib
Cc1ccc(N=C(NOC(=O)c2ccccc2)c2nonc2N)c(C)c1	1.1	0.9	5	-12
O=c1nc(-c2ccccc2)cc(C(F)(F)F)[nH]1	0.9	0.5	51*	13
COc1cccc(C2NC(=O)NC(O)(C(F)(F)F)C2C(=O)c2cccnc2)c1OC (stereo unspecified)	0.1	0.5	49	92*
COc1ccc(Cc2noc(-c3ccc(OC)c(OC)c3)n2)cc1OC	0.8	0.7	34	19
COc1cccc(NC(=O)C23CCC(C)(C(=O)O2)C3(C)C)c1 (stereo unspecified)	1.1	1	0	-9
CCOC(=O)N1CCN(C(=O)COc2ccc(Br)cc2Cl)CC1	0.1	0.6	36	86*
COc1ccccc1CNC(=O)CCN1C(=O)COc2ccc(C)cc21	0.4	0.9	10	62*
O=C(COC(=O)c1cccnc1Nc1ccccc1F)NCc1ccc2c(c1)OCO2	1	0.8	21	-4
COC(=O)c1sc2ccccc2c1-n1cccc1C(=O)C(=O)Nc1ccc(OC)cc1	0.6	0	101*	42
COc1cc(CCN2C(=O)c3cccc4cccc(c34)C2=O)c(S(=O)(=O)NCCCO)cc1OC	0.3	0.6	38	66*
CCC1Oc2ccc(C)cc2N(CC(=O)NCCCN2CCN(Cc3ccccc3)CC2)C1=O (stereo unspecified)	0.9	0.9	8	10
O=C(O)c1cccc2cccnc12	1	0.8	18	-2
COc1ccc(C(=O)N2CCCCC2)cc1S(=O)(=O)Nc1ccccc1	0.8	0.7	33	19
CC(Oc1ccc(Cl)cc1)C(=O)NCCCn1ccnc1 (stereo unspecified)	0	0.1	89*	100*
Nc1cc(Cl)ccc1Oc1ccc2ccccc2c1	0.3	0.7	27	71*
Cc1cc2cc(C(c3nnnn3Cc3ccco3)N3CCCCC3)c(=O)[nH]c2cc1C (stereo unspecified)	1	1	1	-2
CCn1c(SCC(=O)N/N=C/c2ccc(OC)c(OC)c2)nc2ccccc21	0.8	1.5	-54	23
COC(=O)CN(c1ccccc1F)S(=O)(=O)c1ccccc1	0.8	0.5	45	21
CCOc1cccc(-c2nnc3sc(-c4cc(OC)c(OC)cc4OC)nn23)c1	1.1	1.2	-16	-5
Cc1cc(C)c(C#N)c(Oc2ccc(O)cc2)n1	0.7	0.4	65*	26
COc1ccc(-c2nn3c(-c4ccc(F)cc4)nnc3s2)cc1	0.8	0.5	48	24
COc1cccc2cc(C(=O)OC3CCN(C)CC3)c(=O)oc12	1.1	1.1	-8	-13
COc1ccc(C(=O)CSc2nc3ccccc3n2CC(=O)NC(C)(C)C)cc1	0.6	0.3	72*	40
COc1cc(C)c(C(C)C)cc1S(=O)(=O)N1CCOCC1	0.7	2*	-99	34
Cc1cc(Cl)c(S(=O)(=O)N2CCN(c3cccc(C)c3C)CC2)cc1OCC(N)=O	0.7	0.6	39	32
SMILES	CYP2C19 act	CYP2C9 activ	CYP2C9 inh	CYP2C19 inhib
O=C(CCCC(=O)N(CC(=O)NC1CCCC1)Cc1ccc2c(c1)OCO2)Nc1ccccn1	0.4	0.4	60*	60*
COC(=O)c1cc(S(=O)(=O)N2CCOCC2)ccc1Sc1ccccc1N	0.9	0.6	37	5
COc1ccc(S(=O)(=O)N(C)CC(=O)Nc2ccccc2C(F)(F)F)cc1Cl	0.5	1.9	-94	53*
CCOc1ccc(N2C(=O)/C(=C/c3cc(OC)c(OC)c(OC)c3)N(CC(=O)OC)C2=S)cc1	0.5	0.6	42	54*
COc1ccc(CC(=O)Nc2ccc(S(=O)(=O)NC(C)C)cc2)cc1	0.4	0.4	60*	62*
O=C(O)c1ccc2c(c1)-c1nc3ccccc3n1C2=O	1	0.9	9	-2
O=C(Nc1ccc(S(=O)(=O)N2CCCCCC2)cc1)c1ccc(Br)o1	0.8	0.6	45	25
CCOc1ccc(NC(=O)CN(C)CC(=O)Nc2cc(Cl)ccc2C#N)cc1OCC	0.5	0.6	39	45
CC1CC(C)CN(CCCNC(=O)Cc2c(C(=O)O)[nH]c3ccccc23)C1 (stereo unspecified)	1.2	1.1	-12	-16
